{"source": "PubChem BioAssay AID463173", "about": "(ICCB-Longwood Screening Facility, Harvard Medical School, 2010)", "note": "The whole screen tested about 52,000 compounds, of which about 4,300 (8.3%) were called active. This is one part of a sample in which actives are shown more often than they occur. Unmarked numbers belong to inactive results. Rule as the data show it: active = survival mostly below about 52% (no sharp cut-off); inactive = mostly above about 56%.", "data": [{"tested_on": "DeltatarO mutant", "experiment": "S. aureus survival, RN4220 and DeltatarO strains – OD600, teichoic acid synthesis inhibitors, primary screen (AID 463173)", "details": "S. aureus RN4220 wild type/DeltatarO growth, OD600, 18 h, hits give low values, screened at 18.75 µg/mL (by protocol)", "values": [{"molecule": "COc1cccc(OC)c1C(=O)NCCc1sc(-c2cccc(F)c2)nc1C", "survival": "69%"}, {"molecule": "CCOC(=O)C1CCCN(C(=O)c2ccccc2NC(=O)c2nsc3ccccc23)C1", "note": "(configuration not stated)", "survival": "130%"}, {"molecule": "O=C(Nc1ccccc1)c1ccc(F)cc1", "survival": "76%"}, {"molecule": "COc1cc(NC(=O)c2sc3nc4n(c(=O)c3c2C)CCCCC4)cc(OC)c1OC", "survival": "42% (active)"}, {"molecule": "CCN(Cc1ccccc1)Cc1c(O)ccc2oc(C)c(C(=O)Nc3ccccc3C)c12", "survival": "29% (active)"}, {"molecule": "O=C(NCc1cccs1)c1ccc(Cn2c(SCc3ccc(F)cc3)nc3cccnc32)cc1", "survival": "84%"}, {"molecule": "COc1ccc(CC(=O)NCCc2sc(-c3cccc(F)c3)nc2C)cc1", "survival": "68%"}, {"molecule": "COc1ccc(Cn2c(SCc3ccc(C(=O)NCc4cccs4)cc3)nc3cccnc32)cc1", "survival": "63%"}, {"molecule": "CCOc1ccc(NC(=O)c2c(NC(=O)Cc3ccccc3)sc3c2CCCCC3)cc1", "survival": "48%"}, {"molecule": "CC(C)Sc1ncc(Cl)c(C(=O)Nc2ccc(S(=O)(=O)N3CCCCC3)cc2)n1", "survival": "57%"}, {"molecule": "COc1ccccc1-c1cc(C(F)(F)F)nc(S(=O)(=O)CCCC(=O)Nc2ccc(F)cc2F)n1", "survival": "67%"}, {"molecule": "CCc1ccc2oc(C(=O)Nc3nc(-c4ccccc4)ns3)c(C)c2c1", "survival": "53%"}, {"molecule": "CCOc1ccc(S(=O)(=O)N2CCC(N3CCN(Cc4ccc(C)cc4)C(=O)C3=O)CC2)cc1", "survival": "77%"}, {"molecule": "O=C(CSc1nnc(Cc2ccccc2)n1Cc1ccccc1)NCc1ccco1", "survival": "63%"}, {"molecule": "COc1ccc(NC(=O)C2=C(C)Nc3ncnn3C2c2ccc(O)cc2)cc1", "note": "(configuration not stated)", "survival": "101%"}, {"molecule": "Cc1cccc(-c2noc(CNC(=O)c3ccco3)n2)c1", "survival": "83%"}, {"molecule": "COc1ccc(CNC(=O)C2CCN(S(=O)(=O)c3cccc(-c4noc(C)n4)c3)CC2)cc1", "survival": "92%"}, {"molecule": "Cn1c(=O)c(=O)n(C)c2cc(N3CCCC3)c(NC(=O)c3ccccc3Cl)cc21", "survival": "90%"}, {"molecule": "Cc1ccc(C)c(N2CCN(C(=O)c3cc4c(=O)n(Cc5cccnc5)ccc4nc3C)CC2)c1", "survival": "46% (active)"}, {"molecule": "O=C(NCc1cccc(Cl)c1)c1ccc(NC(=O)N2CCSc3ccccc32)cc1", "survival": "57%"}, {"molecule": "Cc1ccccc1NC(=O)Nc1nnc(N2CCCCCC2)s1", "survival": "94%"}, {"molecule": "Cc1ccc(C)c(N2CCN(C(=O)c3cc4c(=O)n(Cc5ccccc5)ccc4nc3C)CC2)c1", "survival": "78%"}, {"molecule": "Cc1cccc(Nc2cc(C)nc3nc(Cc4ccc(Cl)cc4)nn23)c1", "survival": "36% (active)"}, {"molecule": "COC(=O)c1ccc(NC(=O)CSc2nc3cc4ccccc4cc3[nH]2)cc1", "survival": "65%"}, {"molecule": "O=C(Nc1ccccc1F)c1ccc2c(Cl)c3c(nc2c1)CCC3", "survival": "21% (active)"}, {"molecule": "CCC(=O)N1CCc2cc(S(=O)(=O)NC(Cc3ccccc3)C(=O)O)ccc21", "note": "(configuration not stated)", "survival": "25% (active)"}, {"molecule": "Cc1ccc(CNC(=O)c2ccc3c(c2)N(Cc2cccc(Cl)c2)C(=O)CS3)cc1", "survival": "40% (active)"}, {"molecule": "CC(C)(C)c1ccc(CSC2=Nc3ccccc3C3=NC(CC(=O)NCc4cccs4)C(=O)N23)cc1", "note": "(configuration not stated)", "survival": "68%"}, {"molecule": "Cn1cc(S(=O)(=O)N2CCCCCC2)cc1C(=O)N1CCN(c2ccc(F)cc2)CC1", "survival": "75%"}, {"molecule": "O=C(Nc1cc(Cl)ccc1O)c1cc(-c2ccc3c(c2)OCO3)on1", "survival": "58%"}, {"molecule": "CCC(CC)C(=O)Nc1ccccc1C(=O)OCc1cc(=O)n2nc(C3CCCCC3)sc2n1", "survival": "92%"}, {"molecule": "CCc1ccc(-n2c(N3CCN(c4ccc(F)cc4)CC3)nc3ccccc3c2=O)cc1", "survival": "83%"}, {"molecule": "O=C(Cn1c(=O)n(CCc2ccccc2)c(=O)c2c3c(sc21)CCCC3)Nc1ccc(F)c(F)c1", "survival": "84%"}, {"molecule": "COc1ccc2nc(-c3ccc(N)cc3)[nH]c2c1", "survival": "58%"}, {"molecule": "CCN(CC)CCCNc1cc(-c2ccccc2)nc(C)n1", "survival": "65%"}, {"molecule": "CCc1ccccc1NC(=O)Cn1c(=O)n(CCc2ccccc2)c(=O)c2ccccc21", "survival": "89%"}, {"molecule": "Cc1ccc(-n2ncc3c(NCCC4=CCCCC4)ncnc32)cc1C", "survival": "119%"}, {"molecule": "CCc1cccc(C)c1NC(=O)Cn1c(=O)cc(C(F)(F)F)c2c(C)nn(C)c21", "survival": "85%"}, {"molecule": "CCOc1ccc(N2CC(c3nc4ccccc4n3CCOc3ccc(OC)cc3)CC2=O)cc1", "note": "(configuration not stated)", "survival": "47% (active)"}, {"molecule": "CCn1cc(C(=O)NCc2ccccc2Cl)c(=O)c2cc(S(=O)(=O)N3CCOCC3)ccc21", "survival": "75%"}, {"molecule": "COc1ccc2c(c1)Cc1sc(NC(=O)c3cccc(F)c3)nc1-2", "survival": "67%"}, {"molecule": "CCOC(=O)c1noc2ncnc(Nc3cccc(C(F)(F)F)c3)c12", "survival": "92%"}, {"molecule": "Cc1c(C)c2cc3c(c(C)c2oc1=O)OCN(CCc1ccccc1)C3", "survival": "77%"}, {"molecule": "Cc1cc2c(cc3c(SCc4cccc(Cl)c4)nnc(C)n32)o1", "survival": "56%"}, {"molecule": "CCOC(=O)N1CCC(NC(=O)c2ccc3c(c2)N(Cc2ccccc2)C(=O)c2ccccc2S3=O)CC1", "note": "(configuration not stated)", "survival": "57%"}, {"molecule": "CC(=O)C1=C(OC(=O)C(C)C)c2ccccc2S(=O)(=O)N1Cc1ccccc1", "survival": "104%"}, {"molecule": "O=C(Nc1nc2c(s1)CCCCCC2)Nc1ccc(F)cc1F", "survival": "0% (active)"}, {"molecule": "CCc1nc2c(cnn2-c2ccc(C)cc2)c(=O)n1-c1ccc(C)cc1", "survival": "47%"}, {"molecule": "Cc1cc2n(n1)CCCN2C(=O)Nc1cccc(C)c1C", "survival": "73%"}, {"molecule": "COc1cc(NC(=O)c2cc(Cl)ccc2Cl)ccc1NC(=O)c1cc2ccccc2o1", "survival": "55%"}, {"molecule": "CCOc1ccc(N2C(=O)CC(N3CCCCC3CC)C2=O)cc1", "note": "(configuration not stated)", "survival": "53% (active)"}, {"molecule": "CCCC12CN3CC(C)(CN(C1)C3c1ccc(OCc3ccccc3)cc1)C2=O", "note": "(configuration not stated)", "survival": "80%"}, {"molecule": "O=C(c1cnc2cc(-c3ccccc3)nn2c1)c1cc([N+](=O)[O-])ccc1O", "survival": "9% (active)"}, {"molecule": "COc1ccc(-c2noc(CSc3nc4ccccc4[nH]3)n2)cc1OC", "survival": "62%"}, {"molecule": "Cc1c(C(=O)Nc2cc(F)ccc2F)sc2nc(-c3ccc(F)cc3)cn12", "survival": "107%"}, {"molecule": "O=C(NCCc1ccc(Cl)cc1)c1ccc2c(c1)N(Cc1ccc(F)cc1)C(=O)CS2", "survival": "37% (active)"}, {"molecule": "COc1cc(NS(=O)(=O)c2ccc3c(c2)CC(=O)N3)cc(OC)c1OC", "survival": "74%"}, {"molecule": "CCOC(=O)c1ccccc1NC(=O)CN1CCCN(Cc2cc(C)ccc2C)S1(=O)=O", "survival": "126%"}, {"molecule": "Cc1ccc(-c2cn3ccc(C)cc3n2)cc1", "survival": "22% (active)"}, {"molecule": "CCc1ccccc1NC(=O)Cn1nc(C(F)(F)F)c2c1CCC2", "survival": "75%"}, {"molecule": "COc1ccc(-n2c(SCC(=O)NCc3ccco3)nc3c([nH]c4ccccc43)c2=O)cc1", "survival": "102%"}, {"molecule": "O=C(CCCn1c(=O)[nH]c2ccccc2c1=O)NCc1ccccc1Cl", "survival": "123%"}, {"molecule": "CCOC(=O)c1cnc2ccc(C(=O)OC)cc2c1Nc1ccccc1CC", "survival": "-3% (active)"}, {"molecule": "CCCN1CCN(c2ncc3c(n2)CCN(Cc2ccc(OC)c(OC)c2OC)C3)CC1", "survival": "83%"}, {"molecule": "CCS(=O)(=O)N1CCc2cc(C(=O)Nc3cccc(C)c3C)ccc21", "survival": "80%"}, {"molecule": "CCOC(=O)c1c(-c2ccccc2)oc2ccc(N(C(C)=O)S(=O)(=O)c3ccc(C)cc3)cc12", "survival": "62%"}, {"molecule": "Cc1ccc2nc(-c3cccnc3)c(Nc3ccc(C(C)C)cc3)n2c1", "survival": "94%"}, {"molecule": "COc1ccc(NC(=O)C(NC(=O)/C=C\\c2ccc3c(c2)OCO3)c2ccc(OC)cc2)cc1", "note": "(configuration not stated)", "survival": "61%"}, {"molecule": "CCN(CC)S(=O)(=O)c1ccc(-c2nnc(SCC(=O)N3CCCC3)n2CC)cc1", "survival": "103%"}, {"molecule": "C#CCOc1ccc(-c2nnc(Nc3ccc(NC(C)=O)cc3)c3ccccc23)cc1", "survival": "60%"}, {"molecule": "Cc1ccc2c(c1)c(=O)c1ccccc1n2CCCC(=O)Nc1c(F)cccc1F", "survival": "53%"}, {"molecule": "COc1ccccc1-c1nc2c(c(SCc3cc(C)ccc3C)n1)Cc1c(CO)cnc(C)c1O2", "survival": "41% (active)"}, {"molecule": "COc1cccc(CNC(=O)CCS(=O)(=O)c2cc3c4c(c2)CCN4C(=O)CC3)c1", "survival": "68%"}, {"molecule": "Cc1nc2ccn(Cc3ccccc3)c(=O)c2cc1C(=O)N1CCN(c2ccc(F)cc2)CC1", "survival": "95%"}, {"molecule": "CCCCN(C)C(=O)CSc1nc2ccccc2nc1Cc1ccc(C)cc1", "survival": "32% (active)"}, {"molecule": "COc1ccc(CNC(=O)CCc2c(C)nn(-c3ccc(N4CCCCC4)nn3)c2C)cc1", "survival": "75%"}, {"molecule": "CCOC(=O)c1cc2c(=O)n3ccccc3nc2n(CCCOC)c1=NC(=O)c1c(-c2c(F)cccc2Cl)noc1C", "survival": "54%"}, {"molecule": "CCOc1ccccc1NC(=O)c1sc2nc3n(c(=O)c2c1C)CCCCC3", "survival": "45%"}, {"molecule": "Cc1ccc(-c2nc3ccccc3s2)cc1NC(=O)COc1ccccc1", "survival": "54%"}, {"molecule": "COc1cccc(N2CCN(C(=O)c3cc4c(=O)oc5ccc(C)cc5c4s3)CC2)c1", "survival": "89%"}, {"molecule": "O=C(c1ccccc1)N1CCCCC1CCN1CCCCC1", "note": "(configuration not stated)", "survival": "70%"}, {"molecule": "Cc1ccc(-c2nc3ncccn3c2Nc2ccc3c(c2)OCCO3)cc1", "survival": "79%"}, {"molecule": "COc1cccc(NC(=O)CN2CCCN(S(=O)(=O)c3ccc(Br)cc3)CC2)c1", "survival": "58%"}, {"molecule": "CC(=O)NCCNC(=O)c1ccc2c(=O)n(CCc3ccccc3)c(=O)[nH]c2c1", "survival": "83%"}, {"molecule": "Cc1ccc(S(=O)(=O)N(CCc2ccccc2)CC(=O)Nc2ccc(Br)cc2)cc1", "survival": "75%"}, {"molecule": "CCCCn1c(=NC(=O)C(C)(C)Oc2ccc(Cl)cc2)c(C(=O)OCC)cc2c(=O)n3ccccc3nc21", "survival": "60%"}, {"molecule": "Cc1cccc(NC(=O)Cn2c(=O)n(CCC(=O)N3CCc4ccccc4C3)c(=O)c3ccccc32)c1", "survival": "88%"}, {"molecule": "COc1ccc(NC(=O)Cn2ccn(-c3ccccc3)c(=O)c2=O)cc1", "survival": "52%"}, {"molecule": "Cc1cc(-n2c(C)nc3ccccc3c2=O)ccc1NC(=O)c1cccc([N+](=O)[O-])c1C", "survival": "0% (active)"}, {"molecule": "CC1CCc2nc3ncn(Cc4ccc(Cl)cc4)c(=O)c3cc2C1", "note": "(configuration not stated)", "survival": "85%"}, {"molecule": "COc1cccc(CNC(=O)CSc2n[nH]c(-c3ccccc3Cl)n2)c1", "survival": "60%"}, {"molecule": "CCCn1c(N)nc2c1c(=O)[nH]c(=O)n2C", "survival": "71%"}, {"molecule": "CCOc1cc2sc(N3CCC(C(=O)Nc4ccc(C)cc4C)CC3)nc2cc1Br", "survival": "71%"}, {"molecule": "CCOc1ccc(C2c3c(oc4ccccc4c3=O)C(=O)N2Cc2ccc3c(c2)OCO3)cc1", "note": "(configuration not stated)", "survival": "36% (active)"}, {"molecule": "CCC(Sc1nnc(-c2ccc(OC)cc2)c(-c2ccc(OC)cc2)n1)C(=O)Nc1cccc(OC)c1", "note": "(configuration not stated)", "survival": "94%"}, {"molecule": "COc1cccc(NC(=O)CCc2nc(-c3cc(OC)c(OC)c(OC)c3)no2)c1", "survival": "73%"}, {"molecule": "O=C1CN(C(=O)c2ccc(S(=O)(=O)N3CCCCC3)cc2)C(c2ccc(F)cc2)c2cc(Br)ccc2N1", "note": "(configuration not stated)", "survival": "77%"}]}]}
